Laboratory results published in PubChem BioAssay (NCATS).
Inconclusive results are not listed. Entries that show only a call come without a potency. The source made the active and inactive calls. The call rests on the fitted dose curve; in most records, active means well fitted curve in the direction sought with a large enough effect; inconclusive means small, poorly fitted or top-dose-only effect, or another doubt; inactive means no such curve, though single readings can be large; an effect the other way counts as inactive or inconclusive.

Biological target: Alpha-galactosidase (Coffea arabica) (UniProt Q42656)
Assay: Counterscreen for Glucocerebrosidase Inhibitors: qHTS Assay for Coffee Bean alpha-Galactosidase at pH 4.5 (AID 957)
Conditions: purified coffee bean alpha-galactosidase, fluorogenic substrate; series mostly up to 76.9 µM
In short: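 Green coffee bean enzyme (2 nM final) was incubated with compounds (0.7 nM to 77 uM) and 4-methylumbelliferyl alpha-D-galactopyranoside (80 uM final) in 50 mM citric acid, 0.005% Tween-20, pH 4.5, 20 min at room temperature; AC50 from Hill fits.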

Chain of Alpha-galactosidase (Coffea arabica) (Q42656 whole entry, looked up): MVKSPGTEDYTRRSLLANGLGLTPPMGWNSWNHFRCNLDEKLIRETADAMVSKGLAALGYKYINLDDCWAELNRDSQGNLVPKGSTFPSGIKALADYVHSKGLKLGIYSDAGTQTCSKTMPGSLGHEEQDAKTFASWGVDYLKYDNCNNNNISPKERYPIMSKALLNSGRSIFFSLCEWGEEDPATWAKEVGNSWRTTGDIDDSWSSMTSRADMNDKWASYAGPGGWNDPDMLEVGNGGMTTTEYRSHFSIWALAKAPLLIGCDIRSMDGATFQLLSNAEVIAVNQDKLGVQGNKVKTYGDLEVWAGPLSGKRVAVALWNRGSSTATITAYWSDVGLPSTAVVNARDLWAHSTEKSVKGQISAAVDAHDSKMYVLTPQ

SMILES | outcome
CN(C)CCCN1c2ccccc2Sc2ccc(C(F)(F)F)cc21 | inactive
Clc1ccccc1C(c1ccccc1)(c1ccccc1)n1ccnc1 | inactive
O=C(CCCN1CCC(O)(c2cccc(C(F)(F)F)c2)CC1)c1ccc(F)cc1 | inactive
NC(=O)CC[C@@H](N)C(=O)O | inactive
C[C@]12CCC(=O)C=C1CC[C@@H]1[C@@H]2[C@@H](O)C[C@@]2(C)[C@H]1CC[C@]2(O)C(=O)CO | inactive
CCCOc1ccccc1-c1nc2n[nH]nc2c(=O)[nH]1 | inactive
O=C1CC2(CCCC2)CC(=O)N1CCCCN1CCN(c2ncccn2)CC1 | inactive
NCCc1ccc(O)c(O)c1 | inactive
CCCCNc1ccc(C(=O)OCCN(C)C)cc1 | inactive
COc1ccc2c(c1)c(CC(=O)O)c(C)n2C(=O)c1ccc(Cl)cc1 | inactive
CCC(=O)c1ccc2c(c1)N(CCCN(C)C)c1ccccc1S2 | inactive
c1cc(CN2CCCCC2)cc(OCCCNc2nc3ccccc3s2)c1 | inactive
CN(C)CCN(Cc1cccs1)c1ccccn1 | inactive
CC(C)NCC(O)COc1ccc(COCCOC(C)C)cc1 (stereo not drawn) | inactive
COc1nc(C)nc(Cl)c1NC1=NCCN1 | inactive
Cc1ccc(=O)n(-c2ccccc2)c1 | inactive

SMILES | outcome
OCCN1CCN(CCCN2c3ccccc3C=Cc3ccccc32)CC1 | inactive
C[N+](C)(C)CCCCCCCCCC[N+](C)(C)C | inactive
Cc1cc(C(C)(C)C)cc(C)c1CC1=NCCN1 | inactive
C[n+]1cc2c3c(ccc2c2ccc4cc5c(cc4c21)OCO5)OCO3 | inactive
C=Cc1c(C)c2cc3[nH]c(cc4nc(cc5nc(cc1[nH]2)C(C)=C5CCC(=O)O)C(CCC(=O)O)=C4C)c(C)c3C=C | inactive
Cc1[nH]c(=O)c(C#N)cc1-c1ccc2nccn2c1 | inactive
CCCCNc1c(C(=O)OCC)c(C)nc2c1cnn2CC | inactive
CN(C)C(=O)Oc1cccc([N+](C)(C)C)c1 | inactive
CC1=C(C)C(=O)C(CCCCC#CCCCC#CCO)=C(C)C1=O | inactive
NS(=O)(=O)c1cc2c(cc1Cl)NCNS2(=O)=O | inactive
O=C(Nc1ccc([N+](=O)[O-])cc1Cl)c1cc(Cl)ccc1O | inactive
O=C(O)CP(=O)(O)O | inactive
C[C@]12CCC(=O)C=C1CC[C@@H]1[C@@H]2C(=O)C[C@@]2(C)[C@H]1CC[C@]2(O)C(=O)CO | inactive
CSc1ccc(C(=O)c2[nH]c(=O)[nH]c2C)cc1 | inactive
O=C(O)CCc1nc(-c2ccccc2)c(-c2ccccc2)o1 | inactive
Cc1cc(C(C)(C)C)c(O)c(C)c1CC1=NCCN1 | inactive

Tested on: not listed separately
Assay: MultiTox-Fluor Cytotoxicity Assay - LYMP1-003 - Dead Cells (AID 961); further: potency means the concentration at half of the fitted maximal effect; nearly all actives have a fitted effect of over 70% in size
Conditions: LYMP1-003 lymphoblastoid cells, dead-cell protease fluorescence; series mostly up to 92.2 µM
In short: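 Dead-cell protease release, detected as bis-AAF-R110 fluorescence at 485/520 nm, was measured in LYMP1-003 cells after 16 h compound treatment at 37 C. AC50 values came from Hill-modeled qHTS curves normalized to DMSO (0%) and 15 uM tetraoctylammonium bromide (100%).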

SMILES | Potency
CC[n+]1c(-c2ccccc2)c2cc(N)ccc2c2ccc(N)cc21 | 39.8 µM (active)
CCCCCCCCCCCCCCCC[n+]1ccccc1 | 20 µM (active)
CN(C)c1ccc(C(=C2C=CC(=[N+](C)C)C=C2)c2ccc(N(C)C)cc2)cc1 | 10 µM (active)

Tested on: not listed separately
Assay: Cell Viability - LYMP1-003 - Assay at 40 hr (AID 964); further: potency means the concentration at half of the fitted maximal effect; nearly all actives have a fitted effect of over 60% in size
Conditions: LYMP1-003 lymphoblastoid viability; series mostly up to 92.2 µM
In short: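 Human lymphoblastoid LYMP1-003 cells, 2500/well in complete medium, rested 5 hr at 37 C, then exposed to compounds for 40 hr at 37 C. Viability read as intracellular ATP by CellTiter-Glo luminescence; AC50 from Hill fits of concentration-response data.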

SMILES | Potency
CC[n+]1c(-c2ccccc2)c2cc(N)ccc2c2ccc(N)cc21 | 6.31 µM (active)
Oc1ccc(Cl)cc1Cc1cc(Cl)ccc1O | 25.1 µM (active)
Oc1ccc(Cl)cc1Sc1cc(Cl)ccc1O | 31.6 µM (active)
